According to PubChem BioAssay (NCI):
The panel holds about 83,000 compounds, 20% with a hit somewhere; the sample as a whole holds those more often.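 Compound tested at a single concentration for 48 hours in 96-well plates; a percent growth value below 10 was scored as active.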 A number with no mark means an inactive call. Activity calls are given as the source filed them.

Tests used:
Test in all cases: NCI-60 one-dose screen, 48 h (100 = growth as untreated, 0 = no growth, -100 = all killed)
Settings in all cases: 10 µM unless noted
HCT-15 colon = system: HCT-15 colon
HT29 colon = system: HT29 colon
SNB-75 CNS = system: SNB-75 CNS
SNB-19 CNS = system: SNB-19 CNS
U251 CNS = system: U251 CNS
SK-MEL-5 melanoma = system: SK-MEL-5 melanoma
UACC-62 melanoma = system: UACC-62 melanoma
LOX IMVI melanoma = system: LOX IMVI melanoma
SK-MEL-28 melanoma = system: SK-MEL-28 melanoma
SK-MEL-2 melanoma = system: SK-MEL-2 melanoma
EKVX NSCLC = system: EKVX NSCLC
SN12C renal = system: SN12C renal
UO-31 renal = system: UO-31 renal
TK-10 renal = system: TK-10 renal
ACHN renal = system: ACHN renal
CAKI-1 renal = system: CAKI-1 renal
CCRF-CEM leukemia = system: CCRF-CEM leukemia
MOLT-4 leukemia = system: MOLT-4 leukemia
A498 renal = system: A498 renal

COc1cc(C(=O)/C=C/c2cccnc2Nc2ccc(Cl)cc2)cc(OC)c1OC
growth (HCT-15 colon): -45.9% (active) | growth (HT29 colon): -55.1% (active) | growth (SNB-75 CNS): -74.7% (active) | growth (SNB-19 CNS): -80.5% (active) | growth (U251 CNS): -95.3% (active) | growth (SK-MEL-5 melanoma): -86.8% (active) | growth (UACC-62 melanoma): -67% (active) | growth (LOX IMVI melanoma): -65.5% (active) | growth (SK-MEL-28 melanoma): -80.4% (active) | growth (SK-MEL-2 melanoma): -65% (active) | growth (EKVX NSCLC): 23.7% | growth (SN12C renal): -58.7% (active) | growth (UO-31 renal): -99.3% (active) | growth (TK-10 renal): -68.5% (active) | growth (ACHN renal): -97.1% (active) | growth (CAKI-1 renal): -6.13% (active) | growth (CCRF-CEM leukemia): -10.8% (active) | growth (MOLT-4 leukemia): -6.63% (active)

Cc1ccccc1COc1ccc(-c2ccnn2-c2ccc(Cl)cc2)cc1
growth (HCT-15 colon): 39.9% | growth (HT29 colon): 17.6% | growth (SNB-75 CNS): 60.7% | growth (SNB-19 CNS): 62% | growth (U251 CNS): 46% | growth (SK-MEL-5 melanoma): 66.6% | growth (UACC-62 melanoma): 60.7% | growth (LOX IMVI melanoma): 64.3% | growth (SK-MEL-28 melanoma): 69.4% | growth (SK-MEL-2 melanoma): 39.2% | growth (EKVX NSCLC): 77% | growth (SN12C renal): 67.6% | growth (UO-31 renal): 74.4% | growth (TK-10 renal): 83.8% | growth (ACHN renal): 77.6% | growth (CAKI-1 renal): 59.7% | growth (A498 renal): 57.5% | growth (CCRF-CEM leukemia): 42.4% | growth (MOLT-4 leukemia): 26.3%

O=[N+]([O-])c1ccc(Nc2nc(NCCN3CCOCC3)ncc2[N+](=O)[O-])cc1
growth (HCT-15 colon): 84.9% | growth (HT29 colon): 91.8% | growth (SNB-75 CNS): 76.4% | growth (SNB-19 CNS): 83.9% | growth (U251 CNS): 88.6% | growth (SK-MEL-5 melanoma): 96% | growth (UACC-62 melanoma): 84.2% | growth (LOX IMVI melanoma): 96.8% | growth (SK-MEL-28 melanoma): 98% | growth (SK-MEL-2 melanoma): 93.7% | growth (EKVX NSCLC): 88.2% | growth (SN12C renal): 90.2% | growth (UO-31 renal): 63.9% | growth (TK-10 renal): 76.5% | growth (ACHN renal): 80.9% | growth (CAKI-1 renal): 56.7% | growth (A498 renal): 79.1% | growth (CCRF-CEM leukemia): 98.1% | growth (MOLT-4 leukemia): 103%

CN(CCCCCl)P(=O)(OCc1ccc([N+](=O)[O-])o1)C(F)(F)c1ccc(CC(=O)NC[C@@H](O)/C=C\[C@@H](O)[C@H](CO)Cc2ccccc2)cc1 (some centres undefined)
growth (HCT-15 colon): 96.2% | growth (HT29 colon): 77% | growth (SNB-75 CNS): 95.4% | growth (SNB-19 CNS): 102% | growth (U251 CNS): 93.7% | growth (SK-MEL-5 melanoma): 97.1% | growth (UACC-62 melanoma): 74.4% | growth (LOX IMVI melanoma): 60.4% | growth (SK-MEL-28 melanoma): 97.8% | growth (SK-MEL-2 melanoma): 66.5% | growth (EKVX NSCLC): 99.3% | growth (SN12C renal): 98.8% | growth (UO-31 renal): 88.9% | growth (TK-10 renal): 113% | growth (ACHN renal): 94% | growth (CAKI-1 renal): 104% | growth (A498 renal): 83.8% | growth (CCRF-CEM leukemia): 70.7% | growth (MOLT-4 leukemia): 93.5%

CC1=CC(C)(C)Nc2ccc(Cc3ccc4c(c3)C(C)=CC(C)(C)N4)cc21
growth (HCT-15 colon): 101% | growth (HT29 colon): 103% | growth (SNB-75 CNS): 86.3% | growth (SNB-19 CNS): 93.4% | growth (U251 CNS): 93.5% | growth (SK-MEL-5 melanoma): 92.8% | growth (UACC-62 melanoma): 84.1% | growth (LOX IMVI melanoma): 88.7% | growth (SK-MEL-28 melanoma): 104% | growth (SK-MEL-2 melanoma): 90.6% | growth (EKVX NSCLC): 81.4% | growth (SN12C renal): 97.1% | growth (UO-31 renal): 77.8% | growth (TK-10 renal): 112% | growth (ACHN renal): 93.8% | growth (CAKI-1 renal): 73.6% | growth (A498 renal): 109% | growth (MOLT-4 leukemia): 82.9%

COc1ccc(C(=O)/C=C/c2cccnc2Nc2cc(OC)c(OC)c(OC)c2)cc1
growth (HCT-15 colon): 18.1% | growth (HT29 colon): 15.1% | growth (SNB-75 CNS): 21.2% | growth (SNB-19 CNS): 36.3% | growth (U251 CNS): 13% | growth (SK-MEL-5 melanoma): 43% | growth (UACC-62 melanoma): 50% | growth (LOX IMVI melanoma): -26% (active) | growth (SK-MEL-28 melanoma): 71.5% | growth (SK-MEL-2 melanoma): 47.4% | growth (EKVX NSCLC): 61.9% | growth (SN12C renal): 8.5% (active) | growth (UO-31 renal): 51.1% | growth (TK-10 renal): 44.9% | growth (ACHN renal): 16.4% | growth (CAKI-1 renal): 32.2% | growth (CCRF-CEM leukemia): -16.5% (active) | growth (MOLT-4 leukemia): 2.59% (active)

Cc1cc2c3ccccc3ccc2[n+]2ccccc12
growth (HCT-15 colon): 105% | growth (HT29 colon): 69% | growth (SNB-75 CNS): 14.6% | growth (SNB-19 CNS): 4.52% (active) | growth (U251 CNS): 6.05% (active) | growth (SK-MEL-5 melanoma): -44.8% (active) | growth (UACC-62 melanoma): 59.8% | growth (LOX IMVI melanoma): 74.4% | growth (SK-MEL-28 melanoma): 14.9% | growth (SK-MEL-2 melanoma): 40.5% | growth (EKVX NSCLC): 14.5% | growth (SN12C renal): -7% (active) | growth (UO-31 renal): 56.9% | growth (TK-10 renal): 88.4% | growth (ACHN renal): 95.1% | growth (A498 renal): 9.14% (active) | growth (MOLT-4 leukemia): 2.74% (active)

C=CCSSc1ncnc2c1ncn2C1OC(CO)C(O)C1O (centres undefined)
growth (HCT-15 colon): 47.9% | growth (HT29 colon): 28.6% | growth (SNB-75 CNS): 39.7% | growth (SNB-19 CNS): 88.1% | growth (U251 CNS): 80% | growth (SK-MEL-5 melanoma): 61.1% | growth (UACC-62 melanoma): 18.4% | growth (LOX IMVI melanoma): 8.74% (active) | growth (SK-MEL-28 melanoma): 109% | growth (EKVX NSCLC): 91.9% | growth (SN12C renal): 76.2% | growth (UO-31 renal): 36.5% | growth (ACHN renal): 25.3% | growth (CAKI-1 renal): -2.6% (active) | growth (A498 renal): 43.3% | growth (MOLT-4 leukemia): 13.2%
